CHX counter: Cycloheximide Counterscreen for Small Molecule Inhibitors of Shiga Toxin; cell reporter, cycloheximide protein synthesis inhibition counterscreen; max response, %; actives 12% (n = 300,000); AID 2314, 2010; in the data active = max response mostly above about 13%, no sharp cut-off; inactive = mostly below about 14%; note: read at 38.3 µM for the half of the compounds with a filed dose; 0% is about no effect
VACV mCherry inh: qHTS for Stage-Specific Inhibitors of Vaccinia Orthopoxvirus: mCherry Reporter Primary qHTS. Vaccinia virus mCherry reporter infection, fluorescence. Potency, µM (top dose mostly 36.5 µM), without a hit: at the top dose activity change, negative = inhibition, usual class: inhibitors. actives 0.63% (n = 310,000); calls by dose curve; tested in A549 cells; note: potency is the fitted concentration of half-maximal effect; % is set by controls: 0 for no effect and ±100 for the full control effect; nearly all actives have a fitted effect of over 35% in size
Marburg entry inh: qHTS for inhibitors of binding or entry into cells for Marburg Virus; Potency, µM (titrated, usually from 37.8 µM), without a hit: top-dose activity change, negative = inhibition, hits mostly inhibitors; Marburg virus pseudotyped entry inhibition, cell reporter; actives 1.8% (n = 300,000); calls by dose curve; tested in HEK293 cells; note: potency is the fitted concentration of half-maximal effect; % is set by controls: 0 for no effect and ±100 for the full control effect
Vaccinia Venus: qHTS for Stage-Specific Inhibitors of Vaccinia Orthopoxvirus: Venus Reporter Primary qHTS; Vaccinia virus Venus reporter expression, fluorescence; Potency, µM (series often up to 36.5 µM), for inactives: at the top dose activity change, negative = inhibition, usual class: inhibitors; actives 0.46% (n = 330,000); calls by dose curve; tested in A549 cells; note: potency is the fitted concentration of half-maximal effect; % is set by controls: 0 for no effect and ±100 for the full control effect; nearly all actives have a fitted effect of over 30% in size
Lassa entry inh: qHTS for Inhibitors of binding or entry into cells for Lassa Virus; Potency, µM (series often up to 37.9 µM), without a hit: at the highest dose activity change, negative = inhibition, actives largely listed as inhibitors; actives 1.2% (n = 300,000); Lassa virus pseudotype entry inhibition, cell reporter; calls by dose curve; tested in HEK293 cells; note: potency is the fitted concentration of half-maximal effect; % is set by controls: 0 for no effect and ±100 for the full control effect; nearly all actives have a fitted effect of over 50% in size
Shiga inhibitor: A qHTS for Small Molecule Inhibitors of Shiga Toxin; Vero cells, Shiga toxin protein synthesis inhibition reporter; AID 2315, 2010; actives 9.2% (n = 290,000); inhibition, % at 38.7 µM; in the data active = inhibition mostly above about 28%, no sharp cut-off; inactive = mostly below about 43%; note: 0% is about no effect
* marks the source's active call; other numbers are inactive results; i = inactive; u = inconclusive; x = no result shown; + = active, no number; [ ] = remark or other dose. Shown is part of a subset that was picked to be rich in hits.

SMILES	CHX counter	VACV mCherry inh	Marburg entry inh	Vaccinia Venus	Lassa entry inh	Shiga inhibitor
CCn1c(-c2ccccc2F)nc2cc(NC(C)=O)cc(C(=O)N3CCCC3c3nccs3)c21 (centres undefined)	x	-10.3%	x	5.0%	x	x
Cc1cc(C)c(C#N)c(SCC(=O)C2CC2)n1	24.0*	x	x	x	x	43.2*
COc1ccc(NC(=O)CC2C(=O)N(c3ccc(F)cc3)C(=S)N2NC(=O)c2ccc(Cl)cc2)cc1 (centres undefined)	9.8	-15.5%	-4.4%	-7.3%	3.5%	11.9
O=C(NC(=O)c1ccccc1)Nc1ccc(Cl)cn1	51.5*	x	x	x	x	145.3*
Cc1ccc(Cn2c(=O)c3c(nc4n3CCN4c3cc(C)cc(C)c3)n(C)c2=O)cc1	x	-8.7%	x	-3.0%	-2.2%[46.1 µM]	x
COc1ccc(C2/C=C\CN(C(=O)Oc3ccccc3)CC(=O)N2Cc2ccc(F)cc2)cc1 (centres undefined)	52.8	-1.6%	x	-15.8%	x	38.9
O=C(NNC(=S)Nc1ccc(OC(F)F)cc1)c1cc2c(s1)CCCC2	13.7*	-13.6%	u	-11.2%	-11.2%	10.1
COc1ccc(N2C(=O)N3[C@H](c4ccccc4)[C@@H](C)C[C@H]4c5ccccc5C[C@]43C2=O)cc1	x	x	2.0%[14.2 µM]	x	x	x
CC(=O)Nc1cc2ccccc2oc1=O	12.6	-1.1%	1.2%[46.1 µM]	-3.6%	-0.1%	22.5
CCN(CC)CCC(=O)N1C/C(=C/c2ccccc2)C(=O)/C(=C\c2ccccc2)C1	x	u	11.2µM*	u	10µM*	x
COc1ccc2nc(N(Cc3cccnc3)C(=O)c3ccc(Cl)cc3)sc2c1	x	-14.7%	x	-4.8%	u	x
O=C(O)c1ccc(C(=O)Nc2cccc3cccnc23)cc1	9.6	x	x	x	x	29.5
CCOc1ccc(NC(=O)CN2CCN(CC(=O)Nc3ccc(F)cc3F)CC2)cc1	x	-7.2%	x	-14.1%	u	x
CCN(CC)CCNC(=O)c1ccc(NC(C)=O)cc1	-0.1	-7.0%	u	-8.4%	25.1%	8.0
Cc1nc2cc(NC(=O)Nc3ccccc3Cl)ccc2n1C	13.1*	-2.5%	u	0.5%	u	28.4*
Cc1cccc(N2CCN(c3ncnc4c3nc3n4CCCCC3)CC2)c1C	x	-13.2%	x	-10.9%	-16.4%[46.1 µM]	x
C/C(=N\NC(=O)c1ccn(C)n1)c1cccc(NC(=O)c2ccncc2)c1	30.5*	-15.5%	-8.6%	-20.7%	8.7%	45.2*
CCCOc1ccc(Oc2nc(NC)nc(N3CCOCC3)n2)nn1	x	-11.1%	0.6%[46.1 µM]	-8.6%	17.5%[46.1 µM]	x
CC(C)CNC(=O)COC(=O)c1c2c(nc3ccccc13)/C(=C\c1cccs1)CC2	x	-20.1%	-4.8%	u	u	x
c1ccc(COc2ccc(Oc3nc(N4CCCCC4)nc(N4CCOCC4)n3)nn2)cc1	-3.5	-20.4%	u	-10.2%	5.8µM*	-6.2
CCc1ccc2c(c1)C(=O)C[C@]1(CCC[C@H](C)C1)O2	x	i	x	-4.6%	x	x
COCC1CCCCN1C(=O)c1ccc2nc(Cc3ccc(OC)c(OC)c3)oc2c1 (centres undefined)	12.3*	x	x	x	x	17.8
O=C1[C@H]2[C@H]3[C@H](O)[C@H](O)C/C(=N\OCc4ccccc4)[C@H]3CC[C@H]2C(=O)N1C[C@@H]1CCCO1	x	x	-6.8%[14.2 µM]	x	x	x
CCOC(=O)N1CCN(Cc2ccc3c(c2)CN(C(=O)c2sc(C)nc2C)CCO3)CC1	x	-7.0%	x	-4.5%	x	x
O=C(O)CCc1ccc(-c2ccccc2)o1	15.3*	i	-1.2%	-1.2%	1.7%	5.9
SMILES	CHX counter	VACV mCherry inh	Marburg entry inh	Vaccinia Venus	Lassa entry inh	Shiga inhibitor
O=C1C(=Cc2cccc(Cl)c2)Cc2ccccc21	x	i	x	3.3%	x	x
Cc1ccc(C=C2C(=O)c3ccccc3C2=O)o1	37.1*	i	18.9%	-4.6%	13.1%	58.5
O=C(Nc1ccc(C(=O)N2CCCCC2)cc1)Nc1cccc(Cl)c1	32.7*	-7.7%	1.6%	-16.6%	3.9%	72.4*
CCO[C@@H]1OC(C(=O)NC2CC2)=C[C@H](c2c[nH]c3ccccc23)[C@H]1CCCO	10.9	-2.3%	x	-4.8%	x	52.1*
CN(C)C(Cc1ccc(Cl)cc1)C(=O)c1ccccc1 (centres undefined)	24.3*	i	u	6.7%	6.7%	50.4*
CC1=NN(c2nc(-c3ccccc3)cs2)C(=O)C1N=Nc1ccccc1 (centres undefined)	43.4*	i	-2.3%[46.1 µM]	-0.8%	10.7%[46.1 µM]	52.9*
COc1cc(/C=N/NC(=O)c2cccc([N+](=O)[O-])c2)ccc1OC(=O)c1ccco1	7.2	0.3%	2.0%[46.1 µM]	-1.5%	3.5%	40.2*
O=c1c2ccccc2nc2ccccn12	41.5*	-7.9%	u	-4.6%	25.9%	70.1*
CCCNC(=O)c1ccc(COc2ccc(CCC)cc2OC)o1	8.9	i	-0.3%[46.1 µM]	-19.7%	6.31µM*	17.4
C=C1C(=O)O[C@@H]2[C@H]3O[C@]3(C)CCC=C(C)CC[C@@H]12	x	x	22.4µM*	x	9.2µM*	x
C=C[C@H](O)Cc1c(C)n[nH]c1C	x	x	0.7%	x	x	x
O=c1c(N2CCOCC2)c(N2CCOCC2)c1=O	-2.1	x	x	x	x	-4.9
Cn1c(=O)c2c(-c3ccc(Br)cc3)n(Cc3ccc(F)cc3)cc2n(C)c1=O	x	-7.9%	12.6%[46.1 µM]	-7.2%	-7.8%[46.1 µM]	x
CCCn1c2ccccc2c2cnn(CC(=O)NCCc3ccc(OCC)cc3)c(=O)c21	x	-18.1%	x	-20.1%	-19.3%[46.1 µM]	x
Cc1ccc2c(Cl)c(C(=O)NC3CC3)sc2c1	47.1*	x	x	x	x	61.1*
CCN(CC)C(=O)CCCOc1ccc(Cl)cc1Cl	33.4	x	6.6%	x	15.2%	90.7*
O=C(Nc1cnc2ccccc2c1)c1cccnc1	22.8*	-10.2%	x	-15.2%	x	63.5
Cc1ccccc1C(=O)Nn1cnc2ccccc2c1=O	32.7*	-11.6%	-0.2%[46.1 µM]	-10.6%	u	49.6*
O=C(c1ccc2c(c1)CCCC2)N1CCN(c2nc3c(F)cccc3s2)CC1	x	i	x	-16.5%	0.7%[46.1 µM]	x
Cc1ccc(CCNC(=O)c2cc(C)nc3c2c(C)nn3-c2ccc(C)cc2)cc1	x	-8.2%	x	-12.6%	5.0%[46.1 µM]	x
O=C(COc1ccccc1Br)NC1CCCC1	31.9*	-12.1%	-32.4%	-13.6%	-6.4%	77.6*
CCCCCc1cc(O)c2c(C)cc(=O)oc2c1	12.9*	x	-85.4%	x	u	39.7
CCC1CCCCN1C(=O)COC(=O)c1n[nH]c2ccccc12 (centres undefined)	19.2*	x	11.6%	-6.4%	14.0%	-2.8
CCOc1ccc(-c2oc3cc(Cl)ccc3c(=O)c2O)cc1OC	x	28.2µM*	10.5%[46.1 µM]	-23.8%	-7.4%[46.1 µM]	x
COCCCNC(=O)COc1ccc(Cl)c(C)c1	17.8*	x	u	x	9.2%	32.5
O=C(NC(C(=O)c1ccccc1)N1CCOCC1)c1ccccc1 (centres undefined)	15.7*	-23.0%	10.2%	-15.9%	6.1%	31.4
